# This is a sample that favours compounds with a hit; in the whole collection about 11% have one here.
# L3MBTL1 inh – inhibitors of human L3MBTL1; Potency, µM (highest dose often 57.1 µM), actives largely listed as inhibitors; Q9Y468; 230,000 compounds, 0.66% hits; AID 485360; AlphaScreen L3MBTL1–H3K9me1 peptide binding; note: nearly all actives have a fitted effect of over 60% in size
#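 Read-out is AlphaScreen signal from streptavidin donor and nickel chelate acceptor beads (10 ug/mL final each) bridging L3MBTL1 (50 nM) and biotinylated K9-monomethylated H3(1-15) peptide (75 nM), after 30 min compound exposure at room temperature.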
# BAZ2B inh – inhibitors of human BAZ2B bromodomain; 360,000 compounds, 4.4% hits; Q9UIF8; AlphaScreen BAZ2B-H3K14Ac peptide displacement; Potency, µM (top dose mostly 114 µM), usual class: inhibitors; note: nearly all actives have a fitted effect of over 60% in size
#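 Compounds, titrated to a top concentration of 110 uM, were incubated 30 min at room temperature with preformed BAZ2B/acetyl-K14 H3 peptide complex (50 nM each). Proximity signal was measured by AlphaScreen after 20 min with beads.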
# JMJD2A Tudor inh – JMJD2A Tudor domain (human) inhibition; Potency, µM (titrated, usually from 114 µM), most hits filed as inhibitors; AlphaScreen JMJD2A-Tudor / H3K4me3 peptide binding; 390,000 compounds, 4.4% hits; O75164; note: nearly all actives have a fitted effect of over 50% in size
# G9a block – G9a (human) methyltransferase inhibition. Q96KQ7. G9a H3K9 monomethylation, AlphaScreen, 2 h. Potency, µM (doses to about 102 µM), usual class: inhibitors. 350,000 compounds, 8.8% hits. AID 504332; note: nearly all actives have a fitted effect of over 75% in size
# Target sequence (Q96KQ7 913-1193 limits assumed): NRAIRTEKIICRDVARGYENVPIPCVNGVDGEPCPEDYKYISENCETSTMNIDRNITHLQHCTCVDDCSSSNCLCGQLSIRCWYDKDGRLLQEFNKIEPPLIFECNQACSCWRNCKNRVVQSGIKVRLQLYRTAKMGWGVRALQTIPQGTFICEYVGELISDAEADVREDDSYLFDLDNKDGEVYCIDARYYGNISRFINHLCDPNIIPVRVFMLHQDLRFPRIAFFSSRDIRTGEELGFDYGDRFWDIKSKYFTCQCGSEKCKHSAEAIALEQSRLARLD
#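 G9a (20 nM) preincubated 15 min RT with compounds, then 500 nM biotinylated H3K9 peptide and 20 uM SAM added; 2 h RT reaction. Monomethyl-H3K9 product detected by AlphaScreen with anti-H3K9me1 antibody, streptavidin donor and anti-rabbit IgG acceptor beads.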
# HP1b chromo inh – blocks HP1-beta chromodomain binding to methylated histone tails. P83916. AlphaScreen HP1-beta / biotin-H3K9me3 peptide binding. Potency, µM (series often up to 114 µM), actives largely listed as inhibitors. 390,000 compounds, 0.56% hits. AID 540317; note: nearly all actives have a fitted effect of over 70% in size
# Target sequence (P83916 whole entry, looked up): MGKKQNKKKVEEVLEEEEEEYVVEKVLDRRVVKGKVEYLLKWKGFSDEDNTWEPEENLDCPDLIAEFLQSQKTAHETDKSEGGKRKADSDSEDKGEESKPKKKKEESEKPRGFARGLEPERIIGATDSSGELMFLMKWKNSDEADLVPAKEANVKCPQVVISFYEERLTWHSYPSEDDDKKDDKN
#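 AlphaScreen: HP1-beta (50 nM) preformed 30 min with biotin-H3(1-18)K9me3 peptide (50 nM) in PBS pH 7.4, 0.01% Tween-20. Compound added for 30 min at RT, then streptavidin donor/nickel chelate acceptor beads (10 ug/mL) for 30 min.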
# A number is an active result; - = inactive; ? = inconclusive; . = not tested or not shown; [ ] = remark or other dose. Calls come from the whole dose curve; as a rule, active = well fitted inhibition curve with a large enough effect; inconclusive = small, poorly fitted or top-dose-only effect; inactive = no such curve, though single readings can be large or run the other way.
SMILES,L3MBTL1 inh,BAZ2B inh,JMJD2A Tudor inh,G9a block,HP1b chromo inh
CN1CCN(C(c2ccc(Cl)cc2Cl)c2sc3nc(-c4ccco4)nn3c2O)CC1 (stereo not given),.,-,-,-,-
COc1ccc(CCNC(=O)CCc2c(C)c3cc4c(C)c(C)oc4cc3oc2=O)cc1,.,-,-,-,-
CN(C(=S)NC(=O)C1CC1)c1ccc(O)cc1,-,-,89µM,?,-
CCN(CC)CCCNC(=O)c1ccc2nc(CCc3ccccc3)oc2c1,.,-,-,-,-
O=C(Oc1ccc(C(=S)N2CCOCC2)cc1Br)c1cc(Cl)ccc1Cl,-,-,-,44.7µM,-
CN(C)C(=O)CSc1nnc([C@H](Cc2ccccc2)NC(=O)OC(C)(C)C)o1,-,-,-,40µM,-
COc1ccc(C2CC(c3cccs3)=NN2C(=S)Nc2ccccc2)cc1OC (stereo not given),-,-,?,-,-
Cc1ccc(S(=O)(=O)N2CCCC2C(=O)OCc2ccco2)cc1 (stereo not given),.,50µM,56µM,?,-
Cc1ccc(SC2=C(Sc3ccc(C)cc3)C(=O)c3ccccc3C2=O)cc1,?,3.55µM,3.55µM,2.82µM,3.55µM
CC(C)c1cccc(C(C)C)c1OCCCCCN1CCOCC1,.,.,-,.,-
N#CC1=C(N)NC(SCc2ccc(Br)cc2)=C(C#N)C12CCCCC2,-,?,?,?,-
CCN(CC)c1ccc(Nc2nc(N3CCOCC3)c3ccccc3n2)cc1,.,18µM,18µM,2.2µM,-
O=C(Nc1ccc(Br)cc1)c1cccc(C(=O)Nc2ccc(Br)cc2)c1,.,-,-,-,-
O=C1N(Cc2cccc(Cl)c2)C[C@@H]2C[C@@H](c3cccn3-c3cccnc3)N3CCC[C@@]123,-,?,?,50µM,-
Brc1ccc(N/N=C(/N=Nc2nn[nH]n2)c2ccccc2)cc1,?,11µM,13µM,11µM,13µM
COc1ccc(/C=C/C(=O)Oc2cccc(/C=N/NC(=O)COc3c(C)cccc3C)c2)cc1,-,100µM,-,-[12.7 µM],-
Cc1nc(C)c(-c2csc(Nc3cccnc3)n2)s1,-,?,?,-[12.7 µM],-
Cc1ccc(-n2ncc3c(NCCCN(C)C)ncnc32)cc1Cl,.,-,-,-,-
COc1ccc(CC(=O)N2CCc3cc(OC)c(OC)cc3C2COc2cc(C)cc(C)c2)cc1OC (stereo not given),.,?,?,?,-
Cc1ccccc1CS(=O)(=O)c1ncc(Cl)c(C(=O)Nc2ccc(F)cc2)n1,.,-,-,22µM,-
CCCc1cc(C(=O)NNC(=S)NCC2CCCO2)cs1 (stereo not given),-,-,-,-,-
C=CCN1C(=O)N/C(=C/c2ccc(N3CCOCC3)o2)C1=O,-,-,.,32µM,.
COc1ccc(CCn2c3c(c(=O)[nH]c2=S)CN(c2ccccc2)CN3)cc1OC,.,.,-,.,-
O=C(CSc1nnc(CNC(=O)c2ccco2)o1)Nc1ccc(Br)cc1,.,?,-,10µM,-
CCC(=O)N(C)/C=C1\Sc2ccccc2C1=O,-,56µM,-[11.4 µM],?,-
SMILES,L3MBTL1 inh,BAZ2B inh,JMJD2A Tudor inh,G9a block,HP1b chromo inh
OC(COc1cccc2ccccc12)CN1CCOCC1 (stereo not given),.,.,-,.,-
O=C(/C=C/c1ccc(O)cc1)c1ccc(NC2=C(N3CCCCC3)C(=O)c3ccccc3C2=O)cc1,?,?,20µM,14.1µM,-
Cc1ccc(NC(=O)CSc2ccc(C(N)=O)cc2[N+](=O)[O-])cc1C,-[11.4 µM],-,14.1µM,-,-
CN1CCCC(OC(=O)COc2ccccc2)C1 (stereo not given),-,-,-,50.1µM,-
O=C(CSC1=Nc2ccccc2N=C(c2ccc(F)cc2)C1)Nc1cccc(C(F)(F)F)c1,.,-,-,-,-
Cc1cc(S(=O)(=O)N2CCCC(N(C)CCc3ccccn3)C2)c(C)s1 (stereo not given),.,-,.,50µM,.
COc1ccc(Nc2nc(N)nc(CN3CCOCC3)n2)cc1,-,79.4µM,50.1µM,-,-
O=C(Cc1ccc(F)cc1)Nc1nnc2n1CCS2,.,56µM,?,10µM,-
CCOc1ccc2nc(SCC)[nH]c2c1,-,89µM,-,-,-
COc1ccc(S(=O)(=O)Nc2ccc3c(c2)OCO3)cc1,-,-,-,-,-
Oc1cccc(CN2CCCCC2)c1,-,-,-,-,-
Cc1ccc(SCC(Cc2ccccc2)N2CCN(CCc3ccccc3)CCC2=O)cc1 (stereo not given),.,.,?,.,-
CCOC(=O)c1cc2c(=O)n3ccccc3nc2n(C(C)C)c1=NC(=O)c1ccncc1,-,-,?,56µM,-
O=C(/C=C/c1ccccc1Cl)Nc1ccncc1,-,-,-,50.1µM,-
Cn1c(=O)n(Cc2ccccc2)c(=O)c2c1nc1n2CCCN1CCc1ccccc1,.,?,?,50µM,?
CNC(=O)c1c(NC(=O)c2ccc(S(=O)(=O)N3CCCCC3C)cc2)sc2c1CCC2 (stereo not given),.,-,-,-,-
Cc1ccc(-c2nc(CS(=O)CC(=O)NCCCN3CCN(Cc4ccccc4)CC3)c(C)o2)cc1 (stereo not given),.,-,-,-,-
CC1CN(C(=O)N2CCC(C(=O)NCc3ccco3)CC2)c2ccccc2O1 (stereo not given),.,-,?,?,?
Cc1c(Cl)cccc1-n1ncc(C(=O)NC2CCCC2)c1C1CCN(C(=O)OC(C)(C)C)CC1,.,-,-,-,-
COc1ccccc1C(=O)N1CCC(N2CCN(c3ccccc3OC)CC2)CC1,-,50µM,18µM,7.9µM,?
COc1ccccc1-c1nnc(NC(=O)c2ccc(S(=O)(=O)N3CCOCC3)cc2)o1,.,-,79.4µM,-[12.7 µM],-
CCOc1ccccc1N1CCN(Cc2cccc(OC)c2O)CC1,-,-,-,-,-
O=C(CCCN1C(=O)CCC1=O)Nc1ccc(Br)cc1F,.,-,-,-,-
CC(C)N1CCN(S(=O)(=O)c2ccc3ccccc3c2)CC1,-,?,15.8µM,.,?
O=C(Oc1cc(=O)n2ccccc2n1)c1ccccc1,-,-,-,18µM,-
CCCN(CCC)C(=O)Cn1c(=O)n(CCCCCC(=O)NCc2ccccc2Cl)c(=O)c2sccc21,.,-,-,-,-
Cc1csc(=O)n1CCC(=O)OCC(=O)Nc1ncc(Cl)cc1Cl,-,?,-,44.7µM,-
Cc1coc2cc3oc(=O)c(CCC(=O)NCc4ccc(Cl)cc4)c(C)c3cc12,.,-,-,-,-
CCOC(=O)c1c(C)n(-c2ccccc2)c2ccc(OC(=O)c3cc(OC)cc(OC)c3)cc12,.,-,-,-,-
